Data reported in PubChem BioAssay (NCATS).
Where “and” joins values, the source holds several entries; their conditions need not be identical. Equal values may be shown once. Results filed as inconclusive are left out. Calls of active or inactive are those of the source. Unless noted, the call rests on the fitted dose curve; in most records, active means well fitted curve in the direction sought with a large enough effect; inconclusive means small, poorly fitted or top-dose-only effect, or another doubt; inactive means no such curve, though single readings can be large; an effect the other way counts as inactive or inconclusive.

Experiments:
[1] = qHTS profiling of the MIPE4 collection as inhibitors of Plasmodium falciparum (3D7) proliferation (AID 743344; call rule not given here;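 further: scaled between DMSO vehicle wells and 0.29 µM artemisinin as full inhibition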); conditions: P. falciparum 3D7 in erythrocytes, SYBR Green DNA fluorescence, 72 h; at 28.5 µM unless noted
Summary of the method: (§1)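 Erythrocytes infected with P. falciparum (0.3% parasitemia, 2.5% hematocrit) incubated with compounds 72 h at 37 C, 5% CO2. Lysis with saponin/Triton buffer containing SYBR Green I, overnight at room temperature in the dark; DNA fluorescence (485/535 nm) normalised to 0.29 uM artemisinin and DMSO.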

[2] = qHTS profiling of the MIPE4 collection as inhibitors of Plasmodium falciparum (DD2) proliferation (AID 743345; call rule not given here); conditions: P. falciparum Dd2 in erythrocytes, SYBR Green DNA, 72 h; at 28.5 µM unless noted
Summary of the method: as §1

[3] = qHTS profiling of the MIPE4 collection as inhibitors of Plasmodium falciparum (DD2) proliferation (Rep 2) (AID 743346; call rule not given here); conditions: P. falciparum Dd2 in erythrocytes, SYBR Green DNA, 72 h; at 28.5 µM unless noted
Summary of the method: as §1

[4] = qHTS profiling of the MIPE4 collection as inhibitors of Plasmodium falciparum (HB3) proliferation (AID 743347; call rule not given here;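 further: plate controls were DMSO vehicle wells for no effect and artemisinin wells for full effect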); conditions: P. falciparum HB3 in erythrocytes, SYBR Green DNA, 72 h; at 28.5 µM unless noted
Summary of the method: as §1

[5] = High-throughput drug toxicity screening in the BPDCN cell line Gen2.2 (AID 1224824; call rule not given here;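 further: cells exposed to compounds for 48 h before reading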); conditions: Gen2.2 BPDCN cells; at 45.8 µM (top of the series) unless noted
Summary of the method: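 Readout is ATP luminescence from Gen2.2 cells after two days of drug exposure in serum-containing medium at 37 °C. Values express percent activity, with vehicle defining full signal and 9.2 uM bortezomib defining zero.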

[6] = High-throughput drug toxicity screening in the BPDCN cell line Cal-1 (AID 1224825; call rule not given here); conditions: Cal-1 BPDCN cell viability, qHTS; at 45.8 µM (top of the series) unless noted
Summary of the method: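 Cal-1 cells, 500 per well in phenol-red-free RPMI with 10% FBS, exposed to compounds for 48 hours at 37C, 5% CO2. Viability read by CellTiter-Glo luminescence; percent activity normalized to DMSO (100%) and 9.2 uM bortezomib final (0%).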

[7] = qHTS assay for measurement of the activity of small molecule inhibitors on Zika virus induced Caspase-3 activity in human iPSC derived neural progenitor cells (hNPCs) (AID 1224857); further: % of control where 0% means no effect; nearly all actives have a fitted effect of over 65% in size
Summary of the method: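 hNPCs seeded 350 cells/well, cultured 16–20 h; compounds added 1 h before ZIKV (2 FFU/cell), 37 C 6 h. Caspase-Glo 3/7 luminescence after 30 min RT; % inhibition from induction scaled to uninfected (0%) and infected (100%) wells.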

[8] = qHTS assay for measurement of the activity of small molecule inhibitors on Zika virus induced Caspase-3 activity in human astrocytoma cells (AID 1224859);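 further: plate controls were ZIKV-infected untreated cells for no effect and uninfected cells for full effect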
Summary of the method: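 Luminescence read-out (Caspase-Glo 3/7, 30 min RT) of caspase activity in SNB-19 cells infected 6 h with ZIKV, 2 FFU/cell, after 1 h compound pretreatment; % inhibition from induction normalised to uninfected (0%) and infected (100%) wells.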

[9] = qHTS Screen of the MIPE 4.0 Collection Against Ewings Sarcoma (RDES) (AID 1259252); further: nearly all actives have a fitted effect of over 35% in size; further: potency means the concentration at half of the fitted maximal effect
Summary of the method: (§2)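 Dose series incubated 48 h with cells in RPMI plus 5% FBS, glutamine and penicillin/streptomycin; cell viability then quantified via CellTiter-Glo.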

[10] = qHTS Screen of the MIPE 4.0 Collection Against Ewings Sarcoma (EW8) (AID 1259255); further: nearly all actives have a fitted effect of over 35% in size; further: potency means the concentration at half of the fitted maximal effect;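 on viability: 100% = DMSO-treated cells and 0% = medium-only wells without cells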
Summary of the method: as §2

[11] = qHTS Screen of the MIPE 4.0 Collection Against Ewings Sarcoma (TC32) (AID 1259256); further: nearly all actives have a fitted effect of over 45% in size; further: potency means the concentration at half of the fitted maximal effect
Summary of the method: as §2

[12] = qHTS assay to identify small molecule inhibitors of chordoma cells - UCH-1 (AID 1259355); further: on the % scale 0 is the no-effect control and ±100 the full control effect; nearly all actives have a fitted effect of over 55% in size
Summary of the method: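 Cells (800/well) were seeded and left overnight at 37 C, 5% CO2, then treated with drugs at 15 concentrations plus a combination mix of auranofin, camptothecin, doxorubicin, rubitecan and topotecan. Viability after 48hr was read by CellTiter-Glo luminescence.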

[13] = qHTS Assay for Identifying Gametocytocidal Compounds (AID 743244);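 further: on the % scale 0 is the no-effect control and ±100 the full control effect; actives lower the fluorescent signal which means gametocytes are killed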; conditions: P. falciparum 3D7 stage III-V gametocytes, alamarBlue, 72 h; max response: stronger effect = lower value
Summary of the method: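 P. falciparum 3D7 stage III–V gametocytes (20,000 cells/well) were exposed to compounds for 72 h at 37 °C, 5% CO2. AlamarBlue was then added for 24 h; decreased resorufin fluorescence (Ex 525/Em 598 nm) indicated loss of viability.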

[14] = qHTS Screen of the MIPE 4.0 Collection Against Ewings Sarcoma (TC71) (AID 1259253); further: potency means the concentration at half of the fitted maximal effect; nearly all actives have a fitted effect of over 40% in size
Summary of the method: as §2

[15] = qHTS assay for cell viability of HEK293 cells (AID 743288); conditions: ATP luminescence (CellTiter-Glo), 18 h; max response: stronger effect = lower value; further: on the % scale 0 is the no-effect control and ±100 the full control effect; nearly all actives have a fitted effect of over 50% in size
Summary of the method: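 Luminescent ATP quantitation served as the viability read-out. Cells (parental HEK293, 2,000/well) received compounds after at least 5 h at 37 C and were exposed for 18 h before a 30 min room-temperature reagent step.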

[16] = qHTS assay for cell viability of the p53RE-bla HCT-116 cell line (AID 743292); further: on the % scale 0 is the no-effect control and ±100 the full control effect; nearly all actives have a fitted effect of over 55% in size
Summary of the method: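 CellSensor p53RE-bla HCT-116 cells (4,000/well) pre-incubated 5 h at 37 C, then exposed to compounds in DMSO for 16 h at 37 C. Viability read as ATP content by CellTiter-Glo luminescence after 30 min at room temperature.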

SMILES | parasite growth, % of DMSO control [1] [%] | parasite growth remaining, % of DMSO control (lower = more inhibition) [2] [%] | parasite growth, % of control (lower = inhibition) [3] [%] | growth, % of control [4] [%] | cell viability, % of control (lower = more cytotoxic) [5] [%] | viability (% of control) [6] [%] | Potency [7] | Potency [8] | Potency [9] | Potency [10] | Potency [11] | Potency [12] | max response [13] | Potency [14] | max response [15] | Potency [16]
C#CCN[C@@H]1CCc2ccccc21 | 95.8 | 129 | 95.4 | 103 | 153 | 57.2 | inactive | inactive | inactive | inactive | inactive | inactive | – | – | – | –
Cc1nnc(C(=O)NC(C)(C)c2nc(C(=O)NCc3ccc(F)cc3)c(O)c(=O)n2C)o1 | 83.6 | 91.4 | 81.9 | 79.5 | 126 | 134 | inactive | inactive | inactive | inactive | inactive | – | 3.93% (inactive) | – | – | –
CCn1cc(C(=O)O)c(=O)c2cc(F)c(N3CCNCC3)cc21 | – | – | – | – | 113 | 104 | inactive | inactive | inactive | inactive | inactive | inactive | 1.43% (inactive) and -0.58% (inactive) | – | – | –
CCn1cc(C(=O)O)c(=O)c2cc(F)c(N3CCN(C)CC3)cc21 | 206 | 70.5 | – | 370 | 85.7 | 97.9 | inactive | inactive | inactive | inactive | inactive | inactive | 4.94% (inactive) | – | – | –
CC1(C)[C@H](C(=O)O)N2C(=O)C[C@H]2S1(=O)=O | – | – | – | – | 240 | 103 | inactive | inactive | inactive | inactive | inactive | – | 0.138% (inactive) | – | – | –
Nc1nc(=S)c2[nH]cnc2[nH]1 | 93.4 | 101 | 51.3 | 216 | 51.9 | 7.77 | inactive | inactive | 0.935 µM (active) | – | 0.526 µM (active) | – | 3.77% (inactive) and 7.36% (inactive) | 0.935 µM (active) | – | –
COCCCOc1cc(C[C@@H](C[C@H](N)[C@@H](O)C[C@H](C(=O)NCC(C)(C)C(N)=O)C(C)C)C(C)C)ccc1OC | 40.6 | 119 | 50.1 | 86.2 | 148 | 113 | inactive | inactive | inactive | inactive | inactive | – | 13.7% (inactive) | – | – | –
Cc1noc(NS(=O)(=O)c2ccc(N)cc2)c1C | 96.2 | 98.9 | – | 98.2 | 138 | 96.8 | inactive | inactive | inactive | inactive | inactive | inactive | -10.4% (inactive) and -5.26% (inactive) | – | -2.22% (inactive) and 5.06% (inactive) | inactive
COc1ccc2c(c1)c(CC(=O)OCC(=O)O)c(C)n2C(=O)c1ccc(Cl)cc1 | 78.3 | 104 | – | 80.2 | 144 | 119 | inactive | inactive | inactive | inactive | inactive | – | – | – | – | –
O=C(O)c1cc(=O)[nH]c(=O)[nH]1 | 101 | 144 | 89 | 107 | 184 | 128 | inactive | inactive | inactive | inactive | inactive | inactive | -0.993% (inactive) | – | -10.9% (inactive) | inactive
NCCCC(O)(P(=O)(O)O)P(=O)(O)O | 96 | 107 | 114 | 117 | 169 | 97.8 | inactive | inactive | inactive | inactive | inactive | inactive | 14.9% (inactive) | – | – | –
O=S(=O)(c1cccc2cnccc12)N1CCCNCC1 | – | – | – | – | 21.4 | 94.6 | inactive | inactive | 26.4 µM (active) | inactive | inactive | inactive | -7.26% (inactive) | – | – | –
CC(=O)[C@H]1CC[C@H]2[C@@H]3CC=C4C[C@@H](O)CC[C@]4(C)[C@H]3CC[C@]12C | 89.9 | 88.9 | 85.3 | 65.7 | 106 | 107 | inactive | inactive | inactive | inactive | inactive | – | 11.7% (inactive) | – | – | –
CCc1c2c(nc3ccc(OC(=O)N4CCC(N5CCCCC5)CC4)cc13)-c1cc3c(c(=O)n1C2)COC(=O)[C@]3(O)CC | 66.3 | 59.3 | 67.7 | 71.1 | 21.9 | 8.86 | inactive | inactive | 0.332 µM (active) | 469 nM (active) | inactive | inactive | 2.43% (inactive) | – | – | –
CS(=O)(=O)c1ccc([C@@H](O)[C@@H](CO)NC(=O)C(Cl)Cl)cc1 | 40.4 | 51.5 | 55.8 | 56.8 | 94.5 | 86.4 | inactive | inactive | 13.2 µM (active) | – | 18.7 µM (active) | inactive | 8.86% (inactive) | 16.6 µM (active) | – | –
